# According to PubChem BioAssay (NCI):
# This is part of a sample that, as a whole, favours compounds with a hit. Of some 83,000 tested, about 20% had one in any assay.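 Assay: single dose, 48 h. Readout: percent growth (0 = no net growth; negative = cell death). Active: <10.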 Values without a mark were called inactive. The source made the active and inactive calls.
# Tested on: OVCAR-4 ovarian
# Test: NCI-60 one-dose screen, 48 h (100 = growth as untreated, 0 = no growth, -100 = all killed)
# Settings: 10 µM unless noted
row,Compound,growth
1,Cn1cnc([N+](=O)[O-])c1N1c2ccncc2Sc2ccncc21,179%
2,O=C(Nc1ccccc1F)Nc1ccccc1Cl,73%
3,CCCOC(=O)c1ccc([N+](=O)[O-])o1,95.1%
4,COc1cc(/C=C/C(=O)c2ccc(Oc3ncnc4ccccc34)cc2)cc(OC)c1OC,73.6%
5,COc1ccc(/C=C2\CS(=O)(=O)C/C(=C\c3ccc(OC)cc3)C2=O)cc1,12.3%
6,CC(NCCC(c1ccccc1)c1ccccc1)c1ccccc1 (stereo not given),64.9%
7,O=C(/C=C/c1ccco1)c1cccc(Nc2nc(Nc3ccccc3)nc(Nc3ccccc3)n2)c1,62.1%
8,Cc1cc(NCCN(C(C)C)C(C)C)nc(/N=C(\N)Nc2ccc(Cl)c(C(F)(F)F)c2)n1,-68.2% (active)
9,O=S1(=O)N(CCNc2nccc(-c3c(-c4cccc(O)c4)nc4sccn34)n2)CCN1Cc1ccccc1,110%
10,Clc1ccc(CN2COc3c(ccc4cccnc34)C2)cc1Cl,11.6%
11,CCC(C)Nc1ccc(N)cc1 (stereo not given),-4.82% (active)
12,CC1(C)N=C(N)N=C(N)N1c1ccc(OCC(=O)Nc2ccccc2)c(Cl)c1,46.1%
13,COc1ccc2c(c1)C(=O)/C(=C/c1ccc(OCC(=O)c3ccc(Cl)cc3)cc1)O2,78.4%
14,Cc1cccc(NC(=O)CCc2ccc(N3C(N)=NC(N)=NC3(C)C)cc2)c1,51.7%
15,CCn1c(SC)nnc1-c1cc2c([nH]c3ccccc32)c(-c2cccc(O)c2)n1,12.5%
